# Over roughly 68,000 sequences, “fluorescence intensity (a.u.)” has its median near 9,100; the highest 2% begin near 16,000. This is one part of a sample in which the highest values are shown more often than they occur.
# Molecular target: OsWRKY34 (Oryza sativa, UniProt Q0JBA9 1-250)
# Experiment: protein-binding microarray (RPBM); PBS, 2% BSA, 51.3 ng/ul salmon testes DNA, 50 uM zinc acetate, 200 nM TF, 25 C, 1 h; high values mean tight binding
# Conditions: protein: recombinant; tags: N-terminal polyhistidine and DsRed monomer fusion (pET32a); label: CyDye5-dUTP incorporated in the synthesized complementary strand; 3' TTTTT single-stranded linker to array surface; dsDNA, one strand shown
# Summary of the method: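 Per-feature fluorescence intensity (arbitrary units), read on an Axon 4000B scanner, is the binding signal. Transcription factors carrying an N-terminal polyhistidine tag and DsRed fusion were expressed in E. coli BL21-CodonPlus and purified on Ni–NTA. A custom Agilent array, made double-stranded by primer extension with Cy5-dUTP and blocked with 2% BSA, was incubated with 200 nM protein in PBS, 2% BSA, salmon testes DNA and 50 µM zinc acetate at 25 °C for 1 h and then washed.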
# Sequence of OsWRKY34 (Q0JBA9 entry or part of it): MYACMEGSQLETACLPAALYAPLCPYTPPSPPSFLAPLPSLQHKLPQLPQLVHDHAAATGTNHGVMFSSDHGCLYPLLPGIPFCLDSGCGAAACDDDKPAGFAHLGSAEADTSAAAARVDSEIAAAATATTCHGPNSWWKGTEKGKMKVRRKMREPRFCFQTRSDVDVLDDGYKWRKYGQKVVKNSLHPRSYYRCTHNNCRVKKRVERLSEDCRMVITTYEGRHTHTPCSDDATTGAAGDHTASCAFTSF
row,Sequence,binding signal
1,TTATACTTTCTCTTTTTTTCACGTGTATATTTTCTAAACCCGGAGTCACCTAGTGCAG,9610 fluorescence intensity (a.u.)
2,ACCATCTTTTAAATCAGACCTCTCACCAATTTTGATATTTCGGAGTCACCTAGTGCAG,8230 fluorescence intensity (a.u.)
3,GATTGGTTGAAAATGTTTCTATTCTTAATGAATATCCTATCGGAGTCACCTAGTGCAG,8080 fluorescence intensity (a.u.)
4,GGTGACCATTCCTAGTTTCCTACCCCTCATGTTTTTCTTTCGGAGTCACCTAGTGCAG,17000 fluorescence intensity (a.u.)
5,GATCCGCTCGCCCCGCCGCGCCGCCGACCATCGCCATCGCCGGAGTCACCTAGTGCAG,8410 fluorescence intensity (a.u.)
6,CGCCACCATCGCTGCGCCGCCATCGCCACCACCGCAGCCGCGGAGTCACCTAGTGCAG,8840 fluorescence intensity (a.u.)
7,TTTATCGCTTTGACTGTTCTACATCTTGCCTCGCCGTGCACGGAGTCACCTAGTGCAG,9040 fluorescence intensity (a.u.)
8,CTTCGCTTTCGTCACGTTCTTGATTTGGGCGGGCGCGGAGCGGAGTCACCTAGTGCAG,8980 fluorescence intensity (a.u.)
9,GGTGGTTCTGTGAGCCCGCGGGGTTGGGGTTGGGGCCTGGCGGAGTCACCTAGTGCAG,12900 fluorescence intensity (a.u.)
10,GTGTCCTTTTCTTTTTTTTCTTCTTTTCTTTTTCTTTTTCCGGAGTCACCTAGTGCAG,9510 fluorescence intensity (a.u.)
11,GCATTCGTTTCAGGCTGTTCCCAACCTCTCTCCCTTGTTTCGGAGTCACCTAGTGCAG,12000 fluorescence intensity (a.u.)
12,GCCAAGCCTTTTTCTTCTACTCTTTTTGGCATGGAACTCACGGAGTCACCTAGTGCAG,8350 fluorescence intensity (a.u.)
13,GCTCGGTGTGGCGATCTCACAGCCGCATATCGCATTTCACCGGAGTCACCTAGTGCAG,8680 fluorescence intensity (a.u.)
14,AAGGTTGTCTTGTTTGATTAGCTATTTTCTTTGCCTGGTTCGGAGTCACCTAGTGCAG,11400 fluorescence intensity (a.u.)
15,TGGTGACGATGGTGATGTTCTTGTTGTTGGTTTTTCCTTTCGGAGTCACCTAGTGCAG,9530 fluorescence intensity (a.u.)
16,CATCCAAATAGGTTCTTTTAGTTCAATTTTGGGGCAGTTTCGGAGTCACCTAGTGCAG,9920 fluorescence intensity (a.u.)
17,AATTAACATCACCAATCAGCAATCACCAACCTTGTCATCTCGGAGTCACCTAGTGCAG,8970 fluorescence intensity (a.u.)
18,GCGGTGGTGGTGGGCTTAGTGGAGGCGGAGGCGGCTGAGGCGGAGTCACCTAGTGCAG,17400 fluorescence intensity (a.u.)
19,ACACGGCCACCCGCATCCGCACCACCCGCAAGCCGCGACGCGGAGTCACCTAGTGCAG,9450 fluorescence intensity (a.u.)
20,AGCCTTATCTCTTCATCGGTTCATCCGGTGCCTGTTGTCTCGGAGTCACCTAGTGCAG,8990 fluorescence intensity (a.u.)
21,TAAGCACAGTTGACTTTTTTTTTGGTGTGTTCCGGTGTATCGGAGTCACCTAGTGCAG,20900 fluorescence intensity (a.u.)
22,AGTACTCCCTCCGTTTCTAAATATTTGACACCGTTGACTTCGGAGTCACCTAGTGCAG,12700 fluorescence intensity (a.u.)
23,ATCTCCCGCGGTTTCGATTTGGGTTTATTTGGGCGGTGGGCGGAGTCACCTAGTGCAG,18800 fluorescence intensity (a.u.)
24,CCACACTTGCCCGCTACCCACTCTGATCTATCTCCACTGTCGGAGTCACCTAGTGCAG,9630 fluorescence intensity (a.u.)
25,AATGTTTGATACCGTTGACTTTTTAGTACGTGTTTGATCACGGAGTCACCTAGTGCAG,32600 fluorescence intensity (a.u.)
26,GGAAAAAGAACAATCTGCGACCAACCTCTTTTTTCTATCCCGGAGTCACCTAGTGCAG,8980 fluorescence intensity (a.u.)
27,CTTTAATAGTATAGCCAACTACTACCTCGGAATCACCTATCGGAGTCACCTAGTGCAG,20300 fluorescence intensity (a.u.)

row,Sequence,binding signal
1,ACTTTTTTAAACATGTTTGGCCGTTCGTCTTATTCAAAAACGGAGTCACCTAGTGCAG,9620 fluorescence intensity (a.u.)
2,TATGGACTGTTTTGTTTTGTTCCCCTAGCTAGAATTATTCCGGAGTCACCTAGTGCAG,9880 fluorescence intensity (a.u.)
3,TCCACACACCCCGCTTGCTAACCAACCGTGACACGCAACCCGGAGTCACCTAGTGCAG,10100 fluorescence intensity (a.u.)
4,CAGTTTTTGAGGTAGAAGGGTATCATTGTAATTTTGCATCCGGAGTCACCTAGTGCAG,8850 fluorescence intensity (a.u.)
5,AAACATGTGCTAAAAAGTCAACGGTGTCAAATATTTCGAACGGAGTCACCTAGTGCAG,15600 fluorescence intensity (a.u.)
6,AGGGCGCCGTCGTTCGTCATGCTGCTTCCGCCGCATCCTGCGGAGTCACCTAGTGCAG,9240 fluorescence intensity (a.u.)
7,CGTCATATTTGCACCGTTTGGGTAGGGTGGGGATGGGGTGCGGAGTCACCTAGTGCAG,18700 fluorescence intensity (a.u.)
8,TTCGTTGACCAAGTTTAATTCAAATTCAATTCAATTTTAACGGAGTCACCTAGTGCAG,9760 fluorescence intensity (a.u.)
9,GTCGAGGCGGCGGCGGCGGGGCGCGGAGTGAGGTGGGTGCCGGAGTCACCTAGTGCAG,8640 fluorescence intensity (a.u.)
10,TAATGACTTATCCTGCGGTGAAAAATCTTCATCTTCGTATCGGAGTCACCTAGTGCAG,8160 fluorescence intensity (a.u.)
11,ACACCGCACCGCCGCAATCGTTGGCACAAGCTACAACCCTCGGAGTCACCTAGTGCAG,8540 fluorescence intensity (a.u.)
12,TGTATGATGCCTTTAACTTTTTAACCAACGTTTAATGTTTCGGAGTCACCTAGTGCAG,9010 fluorescence intensity (a.u.)
13,GCCTGGCGCGCCTCTCCTGCTCTGTTGGACCGCCGCGCCCCGGAGTCACCTAGTGCAG,12000 fluorescence intensity (a.u.)
14,CTGAGTTCTGTATTGGATCAGCTTCATGTTATCGGCATCACGGAGTCACCTAGTGCAG,8450 fluorescence intensity (a.u.)
15,GGGTGAGTAATATCTGGTTTTTGGGTTTAGGGCGGTAATTCGGAGTCACCTAGTGCAG,17700 fluorescence intensity (a.u.)
16,GATCTCATCCCGTCCCGTCATCTGCTTCCTCTCTCGGAACCGGAGTCACCTAGTGCAG,16900 fluorescence intensity (a.u.)
17,TCATGATGAATCGGGGTGGTGGAGGTTTGCTTGTTATGGTCGGAGTCACCTAGTGCAG,11000 fluorescence intensity (a.u.)
18,TTCTCCTATCTTCAACATTTGCTTTGTTACGTTTTTGACTCGGAGTCACCTAGTGCAG,9560 fluorescence intensity (a.u.)
19,GTCGGCGCCCATAGTTTTTTTCCGCAAGGGTTTTCTACGTCGGAGTCACCTAGTGCAG,8810 fluorescence intensity (a.u.)
20,GATCAACGAACACTCGTGGGCCGTAGGCGGAGGCGCAAGTCGGAGTCACCTAGTGCAG,62600 fluorescence intensity (a.u.)
21,CGTGTCTTGTGTGTTTCCTGTCTCGCGAGCCTTCCACATACGGAGTCACCTAGTGCAG,15000 fluorescence intensity (a.u.)
22,ATTTGTGATGTGGATTTGGGGTGTTACTTTGATTTGGGGACGGAGTCACCTAGTGCAG,12900 fluorescence intensity (a.u.)
23,CAGAGCAGGGGAGGGGAGGGGAGGGGATCCTGGTGAGCCTCGGAGTCACCTAGTGCAG,17600 fluorescence intensity (a.u.)
24,TATATATATATATATATATATATATATGTGTGTGTGTGTTCGGAGTCACCTAGTGCAG,14600 fluorescence intensity (a.u.)
25,GGGAGCGGCGGAGGAGGAGGGCGCGGCGGCGGTGGGGTGGCGGAGTCACCTAGTGCAG,18100 fluorescence intensity (a.u.)
26,ACTTAATCCATTTTCTTTTCTTCTCCTATTTTTCCATCAACGGAGTCACCTAGTGCAG,9970 fluorescence intensity (a.u.)
27,TTCTTGGCCCGCTAACTCATGATGGTTTTATCCAGATCGTCGGAGTCACCTAGTGCAG,9880 fluorescence intensity (a.u.)

# From paper PMC7819943, “Rice protein-binding microarrays: a tool to detect cis-acting elements near promoter regions in rice”
